LMNA splice mod: modulators of lamin A splicing; AID 1487; Potency, µM (top dose mostly 46.1 µM), most hits filed as inhibitors; 0.01% of 200,000 active; HeLa LMNA splicing GFP/RFP minigene ratio, 48 h; active means well fitted inhibition curve with a large enough effect in the signal ratio, with a control signal flat, not every such curve was filed as active; inconclusive means small, poorly fitted or top-dose-only effect, or effect the other way, or a change in a side signal; the % refers to the signal ratio
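S3 HeLa stable clones carrying a lamin A-EGFP splicing minigene plus DsRed2 were seeded at 600 cells/well in Opti-MEM with 2% FBS, pin-dosed and incubated 48 h at 37°C. Acumen cytometry (488 nm) gave the GFP/RFP total-intensity ratio.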
ALDH1A1 block: ALDH1A1 (human) enzyme inhibition. P00352. Purified ALDH1A1, NADH fluorescence, propionaldehyde substrate. Potency, µM (top dose mostly 75.3 µM), actives largely listed as inhibitors. 7.3% of 220,000 active. AID 1030
PNC inhibitor: blocks assembly of the perinucleolar compartment; activity change (PNC), negative = inhibition, % at 10 µM; PC3M PTB-GFP, PNC prevalence imaging, 16 h; stronger effect = lower value; 3.1% of 140,000 active;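 active means readout at or below -70, meaning at least 70% loss of cells showing the perinucleolar compartment, a nuclear body marking cancer cells; inconclusive means readout between -30 and a set limit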
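PC3M cells stably expressing PTB-GFP, 750–1000 cells/well, treated 16 h at 37 °C with compound (23 nl of library stock), in duplicate. After paraformaldehyde fixation and Hoechst stain, imaged at 20x; PNC prevalence scored by image analysis.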
HPGD inh: HPGD (human) dehydrogenase inhibition; purified HPGD, NADH fluorescence kinetic, PGE2 substrate; P15428; AID 894; Potency, µM, usual class: inhibitors; 4.3% of 150,000 active
Target sequence (P15428 whole entry, looked up): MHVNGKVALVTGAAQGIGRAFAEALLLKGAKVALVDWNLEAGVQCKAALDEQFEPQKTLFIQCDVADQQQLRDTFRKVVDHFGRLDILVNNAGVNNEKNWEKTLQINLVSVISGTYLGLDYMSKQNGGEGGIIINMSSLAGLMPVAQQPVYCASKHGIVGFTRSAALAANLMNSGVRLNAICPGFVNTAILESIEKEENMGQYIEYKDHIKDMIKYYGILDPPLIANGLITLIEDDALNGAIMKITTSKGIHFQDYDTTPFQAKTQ
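NADH formation kinetics: reaction with 30 uM PGE2 and 1 mM NAD+ (final), 20 nM enzyme, Tris-HCl pH 8 with Tween 20, after 15 min compound preincubation at room temperature. Fluorescence change, last versus first of five reads.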
12-hLO inh: 12-hLO (ALOX12) enzyme inhibition; P18054; purified 12-hLO, xylenol orange hydroperoxide absorbance; Potency, µM (doses to about 57.1 µM), actives largely listed as inhibitors; 0.12% of 150,000 active; AID 1452; active means well fitted inhibition curve with a large enough effect; inconclusive means small, poorly fitted or top-dose-only effect; further: nearly all actives have a fitted effect of over 55% in size
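Hydroperoxide formation by human 12-lipoxygenase from 40 uM arachidonic acid was followed colorimetrically via ferric-xylenol orange complex, using the 573/405 nm absorbance ratio. Enzyme concentration was 150 nM, with 30 min reaction at room temperature.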
Hits are given with their value; i = inactive; ? = inconclusive; nt = not tested or not shown; [ ] = another dose, or the depositor's remark. Sampled rows, rich in hits. Any-hit rate of the full collection: about 10%. Unless noted, the call rests on the fitted dose curve; in most records, active means well fitted inhibition curve with a large enough effect (not every such curve was filed as active); inconclusive means small, poorly fitted or top-dose-only effect, or another doubt; inactive means no such curve, though single readings can be large or run the other way.

SMILES	LMNA splice mod	ALDH1A1 block	PNC inhibitor	HPGD inh	12-hLO inh
COc1ccccc1[N+](=O)[O-]	nt	25µM	nt	i	i
COc1ccccc1CCNCc1cc2c(cc1[N+](=O)[O-])OCO2	i	?	i	i	i
Cc1ccc(NC(=[OH+])c2cc3ccccc3cc2O)c(C)c1.Cc1ccc(NC(=[OH+])c2cc3ccccc3cc2O)c(C)c1.[Ni]	nt	i[13.5 µM]	nt	1.8µM	i[11.4 µM]
Clc1ccc(C(c2ccccc2Cl)C(Cl)(Cl)Cl)cc1 (stereo unspecified)	nt	22µM	nt	i	i
CCN(CC)c1ccc(/C=C2/C(=O)NC(=O)N(Cc3ccco3)C2=O)cc1	i	0.56µM	i	10µM	i
CCCCCn1c(SCCCC)nc2c1c(=O)[nH]c(=O)n2C	i	20µM	i	14µM	i
CC[C@]1(OC(=O)CN)C(=O)OCc2c1cc1n(c2=O)Cc2cc3ccccc3nc2-1	nt	?	nt	?	i[11.4 µM]
COc1cc2c(cc1OC)[C@@]13CCN4C=C5CCO[C@H]6CC(=O)N2[C@@H]1[C@@H]6[C@H]5C[C@H]43	nt	nt	nt	nt	i[11.4 µM]
CN1[C@@H]2CC[C@H]1CC(OC(c1ccc(F)cc1)c1ccc(F)cc1)C2 (stereo partly specified)	nt	i	nt	i	i
COc1ccc(-n2c(SC)nc3ccccc3c2=O)cc1	?	i	i	i	i
C[C@@H]1OC=C2[C@@H](O)[C@H]3O[C@H]3C(=O)[C@@]23[C@H]1[C@H]1C2=C([C@@H](O)[C@H]4O[C@@H]4C2=O)[C@@H]3O[C@@H]1C	nt	i[13.5 µM]	nt	nt	nt
CCCc1nc2ccc(Br)cc2c(=O)n1-c1ccc([N+](=O)[O-])c(C(F)(F)F)c1	?	i	-96	nt	i
CN(C)C1C(=O)C(C(N)=O)C(=O)C2(O)C(=O)C3C(=O)c4c(O)cccc4C(C)(O)C3C(O)C12 (stereo unspecified)	nt	i	nt	?	i[0.00818 µM]
COc1ccc(CN2C(=O)NC(=O)/C(=C\c3cc(OC)c(OC)c(OC)c3)C2=O)cc1	nt	i	nt	nt	nt
Cc1ccc(NC(=O)c2cccn(Cc3ccccc3C)c2=O)c(C)c1	i	nt	nt	nt	nt
CN(C)c1ccc(/C=C2/C(=O)NC(=O)N(Cc3ccco3)C2=O)cc1	i	1µM	i	10µM	i
COCCCOc1ccnc(CS(=O)c2nc3ccccc3[nH]2)c1C (stereo unspecified)	?	6µM	nt	?	i[0.00818 µM]
CC(C)(COCC1CO1)COCC1CO1 (stereo unspecified)	nt	i	nt	i	i
Nc1cc(Cl)c2nonc2c1[N+](=O)[O-]	?	20µM	?	?	i
O=C(CN1CCOCC1)c1cccc2ccccc12	i	13µM	i	i	i
O=[N+]([O-])c1ccccc1CCl	nt	13µM	nt	i	i
C[C@H]1CC[C@@]2(NC1)O[C@@H]1C[C@@H]3[C@@H]4CC=C5C[C@@H](O)CC[C@]5(C)[C@@H]4CC[C@]3(C)[C@H]1[C@@H]2C	nt	i[13.5 µM]	nt	i	i[11.4 µM]
CCC(=Nc1ccc(OC)cc1OC)c1c(O)n(C)c(=O)n(C)c1=O	?	?	i	35µM	i
CC1CC(=O)O1 (stereo unspecified)	nt	i	nt	i	i
C[N+](C)(C)CC#CCOC(=O)Nc1cccc(Cl)c1	?	7.9µM	nt	i	i
SMILES	LMNA splice mod	ALDH1A1 block	PNC inhibitor	HPGD inh	12-hLO inh
COC1=C[C@H]2[C@H]3Cc4ccc(OC)c(O)c4[C@@]2(CCN3C)CC1=O	nt	i	nt	i	i
CN(C)C(=O)Cl	nt	?	nt	i	i
C[C@H]1C2C=C[C@H]1[C@@H](C(=O)O)[C@@H]2c1c2ccc(=O)c(O)c-2oc2c(O)c(O)ccc12	nt	i[13.5 µM]	nt	3.5µM	nt
Nc1ccc2cc(Br)ccc2c1	nt	18µM	nt	nt	nt
Cc1cc(NC(=O)CCl)on1	nt	3.5µM	nt	nt	nt
CCN(CC)c1ccc(/C=C2\C(=O)NC(=O)N(CC3CCCO3)C2=O)cc1 (stereo unspecified)	i	0.25µM	?	25µM	i
Cc1nc2ccccc2c(=O)n1-c1cccc(O)c1	i	i	-107	i	i
CCCCn1c(O)c(C(CC)=Nc2ccc(OCC)cc2)c(=O)[nH]c1=O	?	i	i	i	i
CCOC(=O)c1c(-n2c(C)cc(C=C3C(=O)NC(=S)NC3=O)c2C)sc2c1CCCC2	?	7.9µM	?	3.5µM	?
CCOP(=S)(OCC)Oc1ccc2c(C)c(Cl)c(=O)oc2c1	?	?	nt	?	i
CCOc1ccc(-n2c(O)c(N=Nc3c(C)n(C)n(-c4ccccc4)c3=O)c(=O)[nH]c2=O)cc1	nt	16µM	nt	nt	nt
O=c1c2ccccc2nc(SCC2CCCCO2)n1-c1ccccc1 (stereo unspecified)	i	18µM	i	i	i
C=CCn1c(O)c(C(C)=Nc2ccc(N(C)C)cc2)c(=O)[nH]c1=O	?	i	-91	i	i
ClCCl	nt	?	nt	i	i
O=c1[nH]cc(COCC(F)(F)C(F)(F)C(F)(F)F)c(=O)[nH]1	i	i	nt	nt	nt
COc1ccc(CC2NC[C@H](O)[C@H]2OC(C)=O)cc1 (stereo partly specified)	nt	i	nt	i	i
CC(=O)Nc1c2sscc-2n(C)c1=O	nt	i	nt	i	i[0.00818 µM]
CN(C)CCCc1c[nH]c2ccccc12	nt	i[13.5 µM]	nt	i	i[11.4 µM]
CC(=O)OCC(=O)C1CCC2C3CC=C4CC(O)CC[C@@]4(C)C3CC[C@]12C (stereo partly specified)	nt	?	nt	i	i
c1nc(N2CC2)c2cnn([C@@H]3CCCCO3)c2n1	nt	i[13.5 µM]	nt	i	i[11.4 µM]
Fc1ccc(C2=CCN(C(c3ccc(Cl)cc3)c3nnnn3Cc3ccccc3)CC2)cc1 (stereo unspecified)	i	?	i	i	i
COc1ccc(N(CC(=O)Nc2cccc(SC)c2)S(C)(=O)=O)cc1Cl	?	14µM	?	?	i
COc1ccc(/C=C2/C(=O)NC(=S)N(C3CC3)C2=O)cc1CN1C(=O)c2ccccc2C1=O	i	20µM	i	14µM	i
NC[C@@H](O)CSP(=O)(O)O	nt	i[13.5 µM]	nt	i	i[11.4 µM]
COc1nc2ccccc2c(=O)n1-c1ccc(Cl)cc1	i	i	i	i	i
SMILES	LMNA splice mod	ALDH1A1 block	PNC inhibitor	HPGD inh	12-hLO inh
COc1ccc(N2C(=O)CS(=O)C(c3ccccc3)C2=O)cc1 (stereo unspecified)	nt	1.1µM	nt	nt	nt
CC(=O)[C@@H]1CC[C@H]2[C@H]3CC[C@H]4C[C@@H](O)CC[C@]4(C)[C@@H]3CC[C@]12C	nt	nt	nt	nt	i
NC(Cc1cc(O)c(O)cc1O)C(=O)O (stereo unspecified)	?	11µM	nt	4.5µM	nt
CC1=NN(c2ccccc2)C(=O)[C@@H]1N=Nc1ccc([As](=O)(O)O)c(O)c1	nt	3.5µM	nt	i	i[11.4 µM]
Cc1cc(/C=C2/C(=O)NC(=O)N(c3ccc(Br)cc3)C2=O)c(C)n1C	nt	i	nt	nt	nt
O=C(O)CSCC(=O)O	nt	i[13.5 µM]	nt	i	i[11.4 µM]
COc1cc(CN2C(=O)NC(=O)C3(Cc4cc(C)ccc4N(C)C3)C2=O)cc(OC)c1 (stereo unspecified)	?	?	?	i	i
CC1CCCN(CC(=O)c2ccc(Cl)c(Cl)c2)C1 (stereo unspecified)	?	2µM	nt	nt	nt
